Assay outcomes (PubChem BioAssay)
Hits are enriched below; roughly 11% of the tested compounds scored in any of these assays.
IMPase cell inh = membrane-permeable compound that blocks inositol monophosphatase; inhibition (IP1 accumulation), % at 46.1 µM; AID 901; 120,000 tested, under 10 active; CHO-M1 cells, IP1 accumulation, HTRF TR-FRET ratio; active = well fitted curve in the direction sought with a large enough effect in the signal ratio, not every such curve was filed as active; inconclusive = small, poorly fitted or top-dose-only effect, or a change in a side signal; inactive = no such curve, though single readings can be large or run the other way; the % refers to the signal ratio;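 note: cells stimulated with carbachol in lithium chloride buffer; higher means more IMPase inhibition seen as more IP1 and lower FRET ratio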
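Elevated IP1 in lysates lowers TR-FRET signal (665/620 ratio and 620 channel reported). Cells were CHO-M1, given carbachol (50 uM as added) plus 50mM LiCl, pH 7.4, 30 min, 37C; compounds titrated up to 46 uM; AC50 by Hill equation.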
PNC assembly inh = perinucleolar compartment assembly inhibition; activity change (PNC), negative = inhibition, % at 10 µM; 140,000 tested, 3.1% active; PC3M PTB-GFP, PNC prevalence imaging, 16 h; hits give low values; AID 2417;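 active = readout at or below -70, meaning at least 70% loss of cells showing the perinucleolar compartment, a nuclear body marking cancer cells; inconclusive = readout between -30 and a set limit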
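Read-out is percentage of cells bearing a perinucleolar compartment, from automated 20x imaging of fixed, Hoechst-stained PC3M PTB-GFP cells. Cells were seeded 4 h, then exposed 16 h to compound (23 nl of library stock) in duplicate plates.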
HPGD inh = HPGD (human) dehydrogenase inhibition | P15428 | purified HPGD, NADH fluorescence kinetic, PGE2 substrate | Potency, µM, most hits filed as inhibitors | 150,000 tested, 4.3% active | AID 894
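NADH formation kinetics: reaction with 30 uM PGE2 and 1 mM NAD+ (final), 20 nM enzyme, Tris-HCl pH 8 with Tween 20, after 15 min compound preincubation at room temperature. Fluorescence change, last versus first of five reads.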
NPSR antagonist = antagonists of human neuropeptide S receptor cAMP signaling; Q6W5P4; CHO-NPSR cells, cAMP TR-FRET, antagonist mode; Potency, µM (titrated, usually from 38.3 µM), most hits filed as inhibitors; 220,000 tested, 1% active; active = well fitted curve in the direction sought with a large enough effect; inconclusive = small, poorly fitted or top-dose-only effect, or another doubt; inactive = no such curve, though single readings can be large; an effect the other way counts as inactive or inconclusive; note: nearly all actives have a fitted effect of over 50% in size
ALDH1A1 block = inhibitors of human aldehyde dehydrogenase 1A1 | Purified ALDH1A1, NADH fluorescence, propionaldehyde substrate | Potency, µM (series often up to 75.3 µM), hits mostly inhibitors | 220,000 tested, 7.3% active | AID 1030
Target sequence (P00352 whole entry, looked up): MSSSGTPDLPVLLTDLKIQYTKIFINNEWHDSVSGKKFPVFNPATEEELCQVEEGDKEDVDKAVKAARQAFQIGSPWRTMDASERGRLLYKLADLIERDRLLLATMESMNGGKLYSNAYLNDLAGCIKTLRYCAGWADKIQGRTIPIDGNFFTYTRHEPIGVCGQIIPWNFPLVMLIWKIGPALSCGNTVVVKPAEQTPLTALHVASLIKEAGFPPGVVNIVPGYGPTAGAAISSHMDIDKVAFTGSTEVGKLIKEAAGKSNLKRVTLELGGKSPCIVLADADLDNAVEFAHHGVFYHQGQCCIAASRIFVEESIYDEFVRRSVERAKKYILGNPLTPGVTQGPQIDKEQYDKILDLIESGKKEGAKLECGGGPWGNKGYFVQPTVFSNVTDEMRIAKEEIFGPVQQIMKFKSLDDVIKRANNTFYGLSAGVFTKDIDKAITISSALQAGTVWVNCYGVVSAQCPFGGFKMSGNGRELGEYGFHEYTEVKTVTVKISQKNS
IMPase Li inh = IMPase inhibition in cells with lithium potentiation; AID 1457; Potency, µM (titrated, usually from 59.4 µM), usual class: inhibitors; 210,000 tested, 0.35% active; CHO-M1 cells, IP1 TR-FRET (IP-One), carbachol + lithium; active = well fitted curve in the direction sought with a large enough effect; inconclusive = small, poorly fitted or top-dose-only effect, or another doubt; inactive = no such curve, though single readings can be large; an effect the other way counts as inactive or inconclusive;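 note: IP1 builds up when IMPase is blocked and the TR-FRET signal falls; nearly all actives have a fitted effect of over 50% in size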
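Test compounds were applied to CHO-M1 cells previously cultured for 16–30 h at 2000 per well. A small lithium amount accompanied them; after 30 min at 37C, IP1 was quantified by TR-FRET.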
Of the large screens only hits and unclear results are named; the others gave an inactive call. Unless noted, calls come from the whole dose curve; as a rule, active = well fitted inhibition curve with a large enough effect (not every such curve was filed as active); inconclusive = small, poorly fitted or top-dose-only effect, or another doubt; inactive = no such curve, though single readings can be large or run the other way.

CC(C)c1ccccc1OCC(=O)NN1C(=O)c2ccccc2C1=O	none (no result: IMPase cell inh, PNC assembly inh, HPGD inh)
O=C1OCCN/C1=C\C(=O)c1ccccc1	none (no result: IMPase cell inh, PNC assembly inh, HPGD inh, IMPase Li inh)
O=C(NCc1cccs1)C1CCC(CNS(=O)(=O)c2ccc(Br)s2)CC1 (configuration not stated)	ALDH1A1 block 2.8µM
COc1ccc(N2C(=O)CSC2c2cccs2)cc1 (configuration not stated)	PNC assembly inh -114, ALDH1A1 block inconclusive (no result: IMPase cell inh)
O=C(NC1CCCC1)c1cc(-c2cccs2)on1	HPGD inh 13µM, ALDH1A1 block inconclusive
C1CNCCNCCCNCCNC1	PNC assembly inh -115 (no result: IMPase cell inh)
Cc1noc(C)c1COc1cccc(C(=O)OCCOc2ccc(F)cc2)c1	none
Cc1ccc(S(=O)(=O)NC(=O)NC(C)(C)C)cc1	none
Cc1noc(C(=O)NCc2ccco2)c1Cl	none
COC(=O)C1CCN(C(=O)C(C)Oc2ccc(Cl)cc2Cl)CC1 (configuration not stated)	PNC assembly inh -87, ALDH1A1 block inconclusive
O=C(CCN1C(=O)c2ccccc2C1=O)Nc1ccccn1	PNC assembly inh -88
CC1CCCC(C)N1C(=O)c1cc(-c2cccs2)on1 (configuration not stated)	HPGD inh 14µM
CCCN1CCN(C(=S)Nc2ccc([N+](=O)[O-])cc2)CC1	ALDH1A1 block 31.6µM (no result: HPGD inh, IMPase Li inh)
CCOc1ccc(-n2c(-c3ccc(Cl)cc3)c[n+]3c2SCC3)cc1	none (no result: IMPase cell inh, PNC assembly inh, HPGD inh)
CC(C)c1ccc(/C=C/C(=O)NCc2ccc(S(N)(=O)=O)cc2)cc1	ALDH1A1 block 28.2µM (no result: IMPase cell inh, PNC assembly inh, HPGD inh)
C/C(=N\NC(=S)Nc1ccccc1C)c1cc2ccccc2o1	none (no result: IMPase cell inh, PNC assembly inh, HPGD inh, ALDH1A1 block, IMPase Li inh)
CCOC(=O)/C(C#N)=C1/C(=O)N(Cc2ccccc2)c2ccccc21	ALDH1A1 block 0.11µM (no result: IMPase cell inh, PNC assembly inh, HPGD inh)
O=C(Cc1cccs1)N1CCC(c2nc3c(nnn3Cc3ccc(F)cc3)c(=O)[nH]2)CC1	PNC assembly inh inconclusive, HPGD inh 14µM
COc1cccc(/C=C/C(=O)c2ccc(C)c([N+](=O)[O-])c2)c1	ALDH1A1 block 7.1µM (no result: IMPase cell inh)
CC(=O)N1CCN(C(=O)CC2OC(=O)c3ccccc32)CC1 (configuration not stated)	HPGD inh inconclusive, ALDH1A1 block 5µM
CCOC(=O)c1ccc(NS(C)(=O)=O)cc1	HPGD inh inconclusive
CN1CCN(C(=O)c2ccc(CN3CCOCC3)cc2)CC1	PNC assembly inh -92.7
COc1ccc(CSc2nc(C)[nH]c2[N+](=O)[O-])cc1[N+](=O)[O-]	none (no result: IMPase cell inh, PNC assembly inh, HPGD inh, ALDH1A1 block, IMPase Li inh)
CCOc1ccccc1N(CC(=O)OC)S(C)(=O)=O	PNC assembly inh -106
COc1ccc2c(C)cc(=O)oc2c1	HPGD inh inconclusive, ALDH1A1 block inconclusive (no result: IMPase cell inh, PNC assembly inh, NPSR antagonist)
O=c1[nH]c2cc3c(cc2cc1CN(CC1CCCO1)S(=O)(=O)c1ccccc1)OCCO3 (configuration not stated)	ALDH1A1 block inconclusive
CC(=O)CSc1nsc(SCC(C)=O)c1C#N	HPGD inh inconclusive, ALDH1A1 block 28.2µM
C=CCCC1(C)C(=O)N(c2ccccc2)c2ccccc21 (configuration not stated)	none (no result: IMPase cell inh)
CCNC(=O)C(C)Oc1ccc(Cl)cc1Cl (configuration not stated)	none (no result: IMPase cell inh, PNC assembly inh, HPGD inh)
Cn1c(-c2sc3cc(C(F)(F)F)cnc3c2-c2ccccn2)n[nH]c1=S	ALDH1A1 block 35µM (no result: IMPase cell inh, PNC assembly inh, HPGD inh)
